Compound activity (PubChem)
Most compounds without a hit are left out; they make up all but 19% or so of the library.
Marburg entry inh: inhibitors of Marburg virus binding or cell entry; Potency, µM (highest dose often 37.8 µM), inactives show top-dose activity change, negative = inhibition, most hits filed as inhibitors; AID 540276; 300,000 tested, 1.8% active; Marburg virus pseudotyped entry inhibition, cell reporter; calls by dose curve; tested in HEK293 cells; also: potency is read from the fitted curve at half-maximal effect; % is scaled to controls: 0 for no effect and ±100 for the full control effect
Lassa entry inh: blocks Lassa virus binding to or entry into cells | Lassa virus pseudotype entry inhibition, cell reporter | Potency, µM (doses to about 37.9 µM), for the others: at the highest dose activity change, negative = inhibition, usual class: inhibitors | 300,000 tested, 1.2% active | AID 540256; calls by dose curve; tested in HEK293 cells; also: potency is read from the fitted curve at half-maximal effect; % is scaled to controls: 0 for no effect and ±100 for the full control effect; nearly all actives have a fitted effect of over 50% in size
Shiga toxin inh: inhibitors of Shiga toxin in Vero cells; Vero cells, Shiga toxin protein synthesis inhibition reporter; 290,000 tested, 9.2% active; inhibition, % at 38.7 µM; in the data active = inhibition mostly above about 28%, no sharp cut-off; inactive = mostly below about 43%; also: 0% is about no effect
CHX counter: counter-screen hit for Shiga toxin inhibitors, cycloheximide | max response, % | AID 2314 | cell reporter, cycloheximide protein synthesis inhibition counterscreen | 300,000 tested, 12% active; in the data active = max response mostly above about 13%, no sharp cut-off; inactive = mostly below about 14%; also: read at 38.3 µM for the half of the compounds with a filed dose; 0% is about no effect
Pf growth 96h: P. falciparum growth inhibition at 96 hours; P. falciparum luciferase reporter growth, 96 h; AID 504834; Potency, µM (highest dose often 28.7 µM), without a hit: at the top dose activity change, negative = inhibition, usual class: inhibitors; 320,000 tested, 6.9% active; also: potency is read from the fitted curve at half-maximal effect; % is scaled to controls: 0 for no effect and ±100 for the full control effect
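Two-generation exposure (96 h) targets delayed-death phenotype. Reporter parasites carrying integrated firefly luciferase, in red cells at 2% hematocrit and 0.05% parasitemia final, kept at 37 C, 5% CO2; luminescence loss indicates inhibition.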
Pf growth 48h: P. falciparum growth inhibition at 48 hours (one generation); P. falciparum luciferase growth in erythrocytes, 48 h; Potency, µM (top dose mostly 28.7 µM), without a hit: at the top dose activity change, negative = inhibition, hits mostly inhibitors; 310,000 tested, 5.9% active; AID 504832; also: potency is read from the fitted curve at half-maximal effect; % is scaled to controls: 0 for no effect and ±100 for the full control effect
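Luminescence readout; reporter = integrated firefly luciferase in P. falciparum. RBC culture at 2% hematocrit, 0.1% parasitemia final, 37 C/5% CO2; decreased signal taken as growth inhibition.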
Starred values were filed as active, the others as inactive; ? = inconclusive; . = not tested or not shown; ! = not active in a repeat; [ ] = dose if it differs, or a comment. Unless noted, calls follow the shape of the dose curve; as a rule, active = well fitted inhibition curve with a large enough effect; inconclusive = small, poorly fitted or top-dose-only effect, or another doubt; inactive = no such curve, though single readings can be large or run the other way.

SMILES	Marburg entry inh	Lassa entry inh	Shiga toxin inh	CHX counter	Pf growth 96h	Pf growth 48h
CCOn1c(-n2nc(C)cc2C)nc2ccccc2c1=O	-9%	-5%	-13	-5	.	-6%
CC1=CC=CC2=NC(=O)CC(C)(C(=O)N(CC(=O)NC3CCCC3)Cc3ccc(Cl)cc3)N12 (stereo unspecified)	-1%[46.1 µM]	2%	-1	5	2%	-16%
O=S(=O)(/N=C(/NC(=S)Nc1ccccc1)c1ccccc1)c1ccc(Cl)cc1	?	?	101*	41*	?	172%
Cc1ccc2c(c1)COc1c3ccc(C(=O)N[C@@H](CO)C(C)C)cc3nn1-2	.	.	74*	55*	226%	184%
CCOC(=O)C1=C(C)NC(C)=C(C(=O)OC)[C@H]1c1cccc([N+](=O)[O-])c1	-20%	.	.	.	.	.
Cc1onc(-c2c(Cl)cccc2Cl)c1COC(=O)c1ccc(Cl)cc1	.	.	-16	2	13µM*	?
COc1ccc(NC(=O)COC(C)=O)cc1OC	6%[46.1 µM]	6%	-7	-2	12%	?
CCCCCCCC/C=C\CCCCCCCC(=O)NCc1ccc(O)c(OC)c1	-15%	?	.	.	17µM*	?
CCN(CC)CCOC(=O)/C=C/c1ccccc1	2%	.	7	6	81%	57%
O=C(NCc1cccnc1)c1ccc(COc2ccccc2Cl)cc1	.	.	63	10	13%[5.75 µM]	36%
COc1ccc(/C=C/C(=O)c2ccccc2)cc1COc1ccccc1F	?	-29%	2	2	?	?
Cc1ccc(-c2cnn(-c3cccc(C(F)(F)F)c3)c2N)cc1	12%	24%	89*	41*	184%	30%
CN1CCN(S(=O)(=O)c2cccc(C(=O)Nc3nc(-c4ccccc4)cs3)c2)CC1	?	-20%	30*	24*	-71%	.
CCOc1ccc(CCNC(=O)COC(=O)CCC(=O)c2cccs2)cc1OCC	2%	?	-10	1	-25%	3%
N#C/C(=C\c1ccc(N2CCOCC2)o1)c1nc2ccccc2[nH]1	?	?	121*	49*	56%	62%
CC1=C(C(=O)OC2CCCC2)C(c2ccc(C)o2)C2=C(CC(c3cccs3)CC2=O)N1 (stereo unspecified)	3%	?	25	8	10%	9.3µM*
CCOC(=O)C1=C(C)NC2=C(C(=O)CCC2)C1c1coc2ccccc2c1=O (stereo unspecified)	-10%	?	6	-3	12µM*	.
O=C(CNC(=O)c1ccc(-c2ccccc2)cc1)OCc1ccc(Br)cc1	-21%[46.1 µM]	14%	68*	39*	0%	33%
Cc1cccc[n+]1CC(=O)N1c2ccccc2Sc2ccccc21	7%[46.1 µM]	?	1	-1	0%	3.7µM*
Cc1ccccc1-c1cc2nc(C)c(C)c(=O)n2[nH]1	-11%	8%	36*	23*	3%	7.4µM*
O=c1c2c(-c3ccco3)csc2nc(SCc2cn3cccnc3n2)n1-c1ccccc1	?	?	14	4	9.3µM*	7.4µM*
COc1ccc(N=C2S/C(=C\c3cc(C)n(C)c3C)C(=O)N2C)cc1	?	4.5µM*	-13	-1	9.3µM*	?
C=CCN=C1N[C@@H](c2cccc(C(F)(F)F)c2)C(C(=O)OC)=C(C)N1CC	.	.	13	-3	3.3µM*	10µM*!
CCN1CCN(CCc2nc3cc(NC(=O)COc4ccc(Cl)cc4)ccc3n2C)CC1	.	.	-12	1	6.6µM*	5.2µM*
Cc1cc(C)n2nc(CNS(=O)(=O)c3ccccc3)nc2n1	-18%[46.1 µM]	?	.	.	.	.
SMILES	Marburg entry inh	Lassa entry inh	Shiga toxin inh	CHX counter	Pf growth 96h	Pf growth 48h
N#Cc1ncc(-c2ccc3c(c2)OCCOCCOCCOCCO3)nc1C#N	?	?	15	0	12µM*	?
Cc1ccccc1-n1ncc2c([N+](=O)[O-])cc([N+](=O)[O-])cc21	-34%	?	2	-5	?	9.3µM*
CCOc1ccc(NC(=O)CCCc2cc(-c3ccc(OCC)cc3)on2)cc1	-21%[46.1 µM]	?	13	2	.	-1%
OCC#CCSc1nnc(-c2ccc(Br)cc2)o1	0%	21%	22	33*	.	87%
CC(C)c1nc2oc3c(NCC4CCCO4)ncnc3c2c2c1COC(C)(C)C2 (stereo unspecified)	4%	5%	-10	-2	6%	?
Cc1cc(C)c2cc(CN(CCO)Cc3nnnn3Cc3ccc(F)cc3)c(=O)[nH]c2c1	-14%	-13%	-8	-2	?	-19%
CCN(CC(=O)Nc1c(F)cccc1F)C(=O)C1CCN(c2ncnc3sc(C)c(C)c23)CC1	?	?	.	.	?	10µM*
CCCCNCCCOc1cc(Cl)ccc1Cl	-17%	-17%	-22	-4	6.6µM*	.
Cc1cccc(NC(=O)COC(=O)c2n[nH]c3ccccc23)c1C	.	.	.	.	3%	34%
CN(C(=O)c1ccccc1C(=O)c1ccccc1)C1CCS(=O)(=O)C1 (stereo unspecified)	15%	-16%	-5	0	?	13%
N/C(=N\OC(=O)COc1ccc(Br)cc1Cl)c1ccccn1	?	2µM*	45	50*	-4%	410%
CCOC(=O)N1CCC(NC(=O)c2cc(C(=O)NC3CCN(Cc4ccccc4)CC3)ccc2CO)CC1	?	28%[46.1 µM]	27	-2	10µM*	16%
O=C(C=Cc1ccccc1Cl)c1ccccc1	?	1%[46.1 µM]	.	.	.	.
CCCN(CCC)c1nc(-c2ccccn2)nc2ccccc12	?	?	-9	-3	0.33µM*	0.83µM*
CCc1nc2ccc(C(=O)N3CCN(c4cccc(C)c4C)CC3)cc2nc1CC	.	-12%[46.1 µM]	-1	1	?	-9%
CCOc1ccc(N2C(=O)CC(N3CCN(c4ccc(F)cc4)CC3)C2=O)cc1 (stereo unspecified)	.	.	-13	-4	-2%	0%
Cc1cccc(OCCSc2nc3ccccc3n2CCC(=O)O)c1	.	.	-4	4	?	-15%
CC(=O)Oc1ccc2occ(C(=O)c3ccccc3)c2c1	?	6%[46.1 µM]	.	.	.	.
CC(=O)NC1=NN(C(C)=O)C(C)(c2cccs2)S1 (stereo unspecified)	?	?	-5	-1	10µM*	28%
O=C(N/N=C/c1ccc(N2CCOCC2)s1)c1ccc(NS(=O)(=O)c2cccs2)cc1	.	.	41	10	-16%	?
O=C(NCc1ccccc1)Nc1cccn(Cc2ccccc2F)c1=O	?	-9%	5	20*	-8%	30%
COc1ccc(Cl)cc1C(=O)C1CCCN(Cc2cnc(C)s2)C1 (stereo unspecified)	3%[46.1 µM]	11µM*	53*	17*	?	?
CC(NC(=O)c1ccc(C(C)(C)C)cc1)C(=O)O (stereo unspecified)	-3%	?	4	-2	-21%	.
CCCNC(=O)c1ccc(N2CCC3(CC2)CC(c2cccc(Br)c2)=NO3)c(N)c1	.	.	.	.	?	12µM*
N#CC(c1ccc(Cl)cc1)c1ccc(Cl)nn1 (stereo unspecified)	?	13%	-9	-2	?	.
COc1ccccc1N1Cc2ccccc2C1	-14%	4%	4	21*	?	13µM*
Cc1cc(S(=O)(=O)Nc2ccc(C(=O)NCC3(N4CCCCC4)CCCCC3)cc2)ccc1F	11µM*	?	.	.	13µM*	?
Cc1cccc(C(C)C)c1NC(=O)c1cccnc1	2%	?	2	-1	12µM*	15%
